Bioassay records: PubChem BioAssay, several laboratories
HIF-2a block = HIF-2a reporter inhibitors, primary screen, luminescence, 786-0 RCC cells; 786-0 RCC cells HIF-2a reporter, luciferase luminescence, overnight; AID 624352, 2012; inhibition, % at 18.8 µM; 360,000 tested, 0.72% active;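 active = inhibition of the luminescence signal of 40% or more relative to plate controls, in a single-dose primary screen at 18.75 µM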
TRAIL sens C8 = viability loss with TRAIL in NB7+C8 cells, primary screen, TRAIL sensitizer project, cell-based, ATPlite luminescence; inhibition (viability loss, TRAIL sensitization), % at 10 µM; 360,000 tested, 1% active;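 active = compounds causing at least 50% loss of cell viability in the single-dose screen, relative to plate controls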
aSyn UTR inh = MLPCN primary screen, SNCA 5' untranslated region; alpha-synuclein 5'UTR reporter, inhibitor activity; inhibition, % (tested at 7.5 µM); 300,000 tested, 0.82% active; AID 1813, 2009; in the data active = inhibition above about 60%;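 note: H4 neuroglioblastoma cells stably carrying SNCA 5'UTR luciferase fusion; 0% = DMSO wells and 100% = positive control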
HSP90 refold inh = HSP90 inhibitors, primary screen, cell lysate, luminescence | 290,000 tested, 0.91% active | Rabbit reticulocyte lysate, luciferase refolding luminescence, 3 h | inhibition, % at 5.6 µM | Heat shock protein HSP 90 (rabbit reticulocyte lysate; luciferase refolding);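 active = inhibition above the screen-wide mean plus 3 SD, computed separately per campaign, cut at about 16% in these data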;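 note: 0% = DMSO wells and 100% = 60 µM geldanamycin wells; inhibitors lower the luminescence because luciferase stays unfolded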
TROY NFkB inh = inhibitors of TROY-driven NF-kB signaling, primary screen, Q293 LMP1-TROYcd cells, NF-kB luciferase, uHTS | Q293 LMP1-TROYcd NF-kB luciferase reporter, 4 h | inhibition, % at 10 µM | 360,000 tested, 0.98% active;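 active = compounds whose plate-normalised and pattern-corrected inhibition of the luciferase reporter signal at the single screening dose is 50% or more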
TWEAK Fn14 block = inhibitors of TWEAK-Fn14 signaling, primary screen, luciferase reporter cells, uHTS. TWEAK-stimulated Fn14 reporter cells, luciferase luminescence, 8 h. inhibition, % at 10 µM. 360,000 tested, 2% active; in the data active = inhibition above about 50%
Numbers without * were called inactive; x = not tested or not shown. An excerpt weighted towards active compounds, which were near 3.9% of everything screened.

SMILES	HIF-2a block	TRAIL sens C8	aSyn UTR inh	HSP90 refold inh	TROY NFkB inh	TWEAK Fn14 block
Nc1ncnc(Sc2ccc(Cl)cc2)c1[N+](=O)[O-]	-20.1	15.0	-51.1	-1.0	-7.1	68.9*
O=C(Nc1nc2ccc(S(=O)(=O)N3CCCC3)cc2s1)C1CCCCC1	20.4	22.1	72.5*	-2.3	23.0	7.1
COc1ccc(-c2oc3cc(OC(C)=O)cc(OC(C)=O)c3c(=O)c2OC)cc1	-23.9	9.4	x	x	-20.8	16.9
O=C(Nc1ccc2c(c1)OCCO2)C(C1CC1)n1c(=O)c(-c2cc3ccccc3[nH]2)nc2ccccc21 (stereo not drawn)	-18.2	-16.6	x	x	x	x
CCc1nc(Nc2ccc3c(c2)OCO3)c2oc3ccccc3c2n1	-78.9	15.3	23.8	-3.2	31.3	50.5*
O=S1(=O)CC(N2CC=CC2)CN1C1CCCCC1 (stereo not drawn)	7.8	3.3	x	x	-12.4	-15.4
CCOc1ccc2oc(C(=O)Nc3cc(C)ccn3)c(C)c2c1	-190.4	70.4*	-67.5	x	3.7	14.8
CCC(CC)COC(=O)C1=C(C)NC(=O)NC1c1cc(OC)ccc1OC (stereo not drawn)	10.6	1.0	-16.9	4.1	-25.9	104.4*
COc1cccc(Cn2c(-c3nonc3N)nc3ccccc32)c1	-5.8	20.2	95.8*	1.6	23.2	-12.0
Cc1ccccc1C(=O)Nc1ccc(-c2nc3ccc(C(=O)c4ccccc4)cc3[nH]2)cc1	-12.8	-6.0	34.9	-3.5	x	70.3*
Cc1cc(CN2CCN(CC(=O)Nc3cc(Cl)ccc3-n3cncn3)CC2)no1	10.6	1.3	x	x	3.4	-16.1
Cc1cc(C)cc(NC(=O)c2ccc(S(=O)(=O)C(F)F)cc2)c1	-85.5	10.1	-50.8	6.8	-31.5	-31.5
O=C(CCl)Nc1ccccc1C(=O)Nc1ccc2c(c1)OCO2	-164.9	49.5*	-86.9	9.1	-16.7	11.1
CN(Cc1ccc(C(C)(C)C)cc1)C(=O)c1ccc2c(c1)OCO2	7.2	6.2	x	x	5.0	-16.8
COc1cc(OC)c(S(=O)(=O)N2CCCCC2)cc1S(=O)(=O)N1CCCCC1	10.7	-1.5	24.4	-1.6	x	82.6*
C/C(=N\Nc1ncc(Cl)cc1Cl)c1ccccn1	6.6	89.0*	100.5*	2.6	-0.4	91.6*
CN(Cc1ccccc1)C(=O)c1[nH]cnc1C(=O)Nc1ccc(Br)cc1F	-77.9	-2.9	x	x	5.2	-13.3
CCNc1nc(NCC)nc(N(C#N)C(C)C)n1	-5.4	-6.9	44.1	-0.9	-7.1	76.1*
Cc1ccc(S(=O)(=O)NC(=O)C2(C)CCN2C(=O)C2CCCCC2)cc1 (stereo not drawn)	8.4	-8.2	x	x	0.8	-2.0
Cc1nc(-c2coc3cc(OCC(=O)O)ccc3c2=O)cs1	16.0	50.1*	41.0	7.7	-19.5	16.0
O=[N+]([O-])c1c(Nc2ccc(O)cc2)cc(Cl)c2nonc12	94.5*	95.8*	46.7	2.8	83.1*	67.4*
CNC(=S)Nc1ccc(-c2nc3ccc(C)cc3s2)cc1	-85.0	47.5	-90.6	1.3	13.3	49.0
Cc1onc(-c2ccccc2)c1C(=O)OCC(=O)c1ccc(F)cc1	1.1	-7.1	x	x	-2.4	-9.3
O=C(NCc1ccc(F)cc1)OC1CC2CC1[C@H]1CCCCN1C2=O (stereo partly drawn)	4.3	-11.9	x	x	-5.0	6.9
CC(C)CC(=O)Nc1nc(-c2ccc(S(=O)(=O)N3CCOCC3)cc2)cs1	9.6	13.4	-1.5	-1.4	15.8	5.6
NC(c1ccccc1)c1csc(Nc2ccc(C(F)(F)F)cn2)n1 (stereo not drawn)	-24.9	4.5	x	x	-21.2	-19.3
CC1(Cc2ccc(F)cc2)C(=O)Nc2ccc(-c3cccnc3)cc21 (stereo not drawn)	23.4	-2.5	x	x	24.7	64.4*
